# In the supplement of paper PMC11219838:
# Values without a mark were called inactive.
# System: Caenorhabditis elegans L1 (N2)
# Assay: survival and reproduction score of C. elegans L1 (0: 0-10 living worms, 1: 11-20, 2: 21-50, 3: >50, 4: overgrown) (score 0-4); higher = more worms, less nematicidal, active = 1 or less; extreme values may be limits of the assay
# Details: 60 µM; 6 days; temperature: 20 °C
# Procedure, shortened: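 About 20 synchronized C. elegans N2 L1s were added per 96-well well with E. coli HB101 in liquid NGM, and compound was pinned to 60 µM final (0.6% v/v DMSO). Sealed plates were shaken at 200 rpm for 6 days at 20 °C. Survival and reproduction were scored under a dissection microscope as an ordinal score of living worms per well. The scale ran 0 (0–10 worms) to 4 (overgrown, starved), and two biological replicates were averaged.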
row,SMILES,survival and reproduction score
1,Cc1ccc(-c2noc(COc3cc(C)ccc3C)n2)cc1,4
2,COc1ccc(-c2noc(-c3ccc(C)c(Cl)c3)n2)cc1,4
3,COc1cccc(-c2nc(-c3ccc(Br)cc3)no2)c1,0 (active)
4,COc1ccc(-c2noc(-c3ccc(C)cc3)n2)cc1,3
5,CCc1ccc(OCc2nc(-c3cccc(OC)c3)no2)cc1,4
6,Cc1cc(Cl)ccc1OCc1nc(-c2ccncc2)no1,0.5 (active)
7,CC(C)(C)c1ccc(-c2nnc(SCc3cccc(C#N)c3)o2)cc1,3.5
8,COc1ccc(Cl)cc1-c1nnc(SCC(=O)Nc2nccs2)o1,4
9,COc1ccc(-c2noc(-c3ccc(Br)cc3)n2)cc1,0 (active)
10,CSc1ccccc1-c1nc(-c2cccnc2)no1,4
11,FC(F)(F)c1cccc(-c2noc(-c3cccs3)n2)c1,0 (active)
12,COc1ccc(OCc2nc(-c3cccc(Br)c3)no2)cc1,4
13,COc1ccc(-c2nnc(SCC(=O)N3CC(C)CC(C)C3)o2)cc1 (centres undefined),4
14,Brc1ccc(OCc2nc(-c3ccc4c(c3)OCO4)no2)cc1,4
15,Clc1ccccc1-c1noc(-c2cccnc2)n1,4
16,COc1ccccc1-c1nc(-c2ccccc2)no1,4
17,Clc1ccc(-c2nc(-c3ccncc3)no2)cc1Cl,4
18,Cc1cc(Cl)ccc1OCc1nc(-c2cccnc2)no1,4
19,COC(=O)CSc1nnc(-c2ccc(C(C)(C)C)cc2)o1,3.5
